{"source": "PubChem BioAssay (Tox21)", "key": {"[1]": {"test": "qHTS assay to identify small molecule agonists of the NFkB signaling pathway - cell viability counter screen (AID 1159515); further: series mostly up to about 61 µM; nearly all actives have a fitted effect of over 55% in size", "summary_of_the_method": "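5 hr compound treatment of NFkB-bla ME-180 cells (2,000/well, seeded overnight beforehand), followed by reporter substrate for 1.5 hr. CellTiter-Glo added afterward; luminescence after 30 min RT.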"}, "[2]": {"test": "qHTS assay to identify small molecule agonists of the endoplasmic reticulum stress response signaling pathway (AID 1159516; active means well fitted activation curve with a large enough effect in the signal ratio in the repeat runs, not every such curve was filed as active; the % refers to the signal ratio)", "summary_of_the_method": "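Reporter HeLa cells (ESRE-beta-lactamase) underwent 5 hr compound incubation at 37 C and 5% CO2 in quantitative HTS format. Detection followed 2 hr of FRET substrate loading at room temperature.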"}, "[3]": {"test": "qHTS assay to identify small molecule antagonists of the retinoid-related orphan receptor gamma (ROR-gamma) signaling pathway - cell viability counter screen (AID 1159520; active means well fitted curve in the direction sought with a large enough effect in the repeat runs; an effect the other way counts as inactive or inconclusive; further: nearly all actives have a fitted effect of over 50% in size)", "summary_of_the_method": "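Tet-on ROR gamma CHO cells were given compounds for 2 hr, then doxycycline hyclate at 1 uM final, and incubated 16 hr at 37 C. Viability was measured as ATP content by CellTiter-Glo luminescence.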"}, "[4]": {"target": "Nuclear receptor ROR-gamma (Homo sapiens) (UniProt P51449)", "test": "qHTS assay to identify small molecule antagonists of the retinoid-related orphan receptor gamma (ROR-gamma) signaling pathway (AID 1159521; active means well fitted curve in the direction sought with a large enough effect in the repeat runs; an effect the other way counts as inactive or inconclusive; further: nearly all actives have a fitted effect of over 50% in size; further: potency means the concentration at half of the fitted maximal effect)", "summary_of_the_method": "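CHO cells expressing RORγ under a TET-on promoter, luciferase under RORE control. Dox 1 uM final, 16 h; compounds added 2 h prior. Luminescence decrease measured.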"}, "[5]": {"test": "qHTS assay to identify small molecule agonists of the AP-1 signaling pathway (AID 1159526); further: potency means the concentration at half of the fitted maximal effect"}, "[6]": {"target": "Retinoic acid receptor RXR-alpha (Homo sapiens) (UniProt P19793)", "sequence (P19793 whole entry, looked up)": "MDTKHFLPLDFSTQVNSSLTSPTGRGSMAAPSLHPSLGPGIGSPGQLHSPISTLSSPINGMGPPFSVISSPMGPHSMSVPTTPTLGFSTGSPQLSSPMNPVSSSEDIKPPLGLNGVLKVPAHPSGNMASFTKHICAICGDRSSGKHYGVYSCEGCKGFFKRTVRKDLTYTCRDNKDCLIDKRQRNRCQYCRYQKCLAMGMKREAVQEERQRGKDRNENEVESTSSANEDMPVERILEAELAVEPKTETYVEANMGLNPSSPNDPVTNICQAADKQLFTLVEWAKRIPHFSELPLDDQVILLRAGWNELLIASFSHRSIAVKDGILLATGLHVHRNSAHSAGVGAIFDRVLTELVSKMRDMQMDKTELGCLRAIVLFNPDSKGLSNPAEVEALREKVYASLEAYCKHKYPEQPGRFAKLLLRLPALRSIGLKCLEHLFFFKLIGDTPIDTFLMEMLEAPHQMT", "test": "qHTS assay to identify small molecule agonists of the RXR signaling pathway (AID 1159527); further: nearly all actives have a fitted effect of over 35% in size", "summary_of_the_method": "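Beta-lactamase reporter assay, agonist format. Engineered HEK 293T line, charcoal-stripped FBS at 2%, overnight (16 hr) exposure, fluorescence at 460 and 530 nm after 405 nm excitation.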"}, "[7]": {"test": "qHTS assay to identify small molecule agonists of the RXR signaling pathway - cell viability counter screen (AID 1159529; active means well fitted curve in the direction sought with a large enough effect in the repeat runs; an effect the other way counts as inactive or inconclusive; further: nearly all actives have a fitted effect of over 50% in size; further: potency means the concentration at half of the fitted maximal effect)", "summary_of_the_method": "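Same-well viability check after the LiveBLAzer FRET read: CellTiter-Glo added, luminescence measured after 30 min at room temperature. Reporter HEK 293T cells had been treated with compounds for 16 hr following a 5 hr preincubation.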"}, "[8]": {"test": "qHTS assay to identify small molecule antagonists of the vitamin D receptor (VDR) signaling pathway - cell viability counter screen (AID 743225; active means well fitted curve in the direction sought with a large enough effect in the repeat runs; an effect the other way counts as inactive or inconclusive; further: nearly all actives have a fitted effect of over 50% in size; further: potency means the concentration at half of the fitted maximal effect)", "summary_of_the_method": "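Luminescent cell viability (CellTiter-Glo) in VDR-bla HEK 293T cells after 16 h compound exposure at 37C in the presence of 3 nM final 1-alpha,25-dihydroxy vitamin D3.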"}, "[9]": {"test": "qHTS assay to identify small molecule agonists of the AP-1 signaling pathway - cell viability counter screen (AID 1159525); further: nearly all actives have a fitted effect of over 55% in size", "summary_of_the_method": "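AP-1-bla ME-180 cells in Opti-MEM with 0.5% dialyzed FBS, compound exposure 5 h at 37 C in 15-point titration. Viability read in the same wells as ATP content by CellTiter-Glo luminescence, normalised to tetra-n-octylammonium bromide and DMSO controls.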"}}, "note": "Records with an inconclusive call do not appear. A call without a number means that no potency is given here. Calls of active or inactive are those of the source. Unless noted, the call rests on the fitted dose curve.", "data": [{"smiles": "Cc1ccc(-c2ccccc2)cc1", "values": [{"measurement": "Potency", "setting": "[1]", "result": "inactive"}, {"measurement": "Potency", "setting": "[2]", "result": "inactive"}, {"measurement": "Potency", "setting": "[3]", "result": "inactive"}, {"measurement": "Potency", "setting": "[4]", "result": "inactive"}, {"measurement": "Potency", "setting": "[5]", "result": "inactive"}, {"measurement": "Potency", "setting": "[6]", "result": "inactive"}, {"measurement": "Potency", "setting": "[7]", "result": "inactive"}]}, {"smiles": "C#C[C@]1(OC(C)=O)CC[C@H]2[C@@H]3CCC4=C[C@@H](OC(C)=O)CC[C@@H]4[C@H]3CC[C@@]21C", "values": [{"measurement": "Potency", "setting": "[8]", "result": "inactive"}, {"measurement": "Potency", "setting": "[1]", "result": "inactive"}, {"measurement": "Potency", "setting": "[2]", "result": "inactive"}, {"measurement": "Potency", "setting": "[3]", "result": "inactive"}, {"measurement": "Potency", "setting": "[4]", "result": "33.5 µM (active)"}]}, {"smiles": "CC(N=C(NC#N)Nc1ccncc1)C(C)(C)C", "note": "(stereo unspecified)", "values": [{"measurement": "Potency", "setting": "[8]", "result": "inactive"}, {"measurement": "Potency", "setting": "[1]", "result": "inactive"}, {"measurement": "Potency", "setting": "[2]", "result": "inactive"}, {"measurement": "Potency", "setting": "[3]", "result": "inactive"}, {"measurement": "Potency", "setting": "[9]", "result": "inactive"}, {"measurement": "Potency", "setting": "[5]", "result": "inactive"}, {"measurement": "Potency", "setting": "[6]", "result": "inactive"}, {"measurement": "Potency", "setting": "[7]", "result": "inactive"}]}, {"smiles": "CC(CCc1ccccc1)NCC(O)c1ccc(O)c(C(N)=O)c1", "note": "(stereo unspecified)", "values": [{"measurement": "Potency", "setting": "[1]", "result": "inactive"}, {"measurement": "Potency", "setting": "[2]", "result": "inactive"}, {"measurement": "Potency", "setting": "[3]", "result": "inactive"}, {"measurement": "Potency", "setting": "[4]", "result": "inactive"}, {"measurement": "Potency", "setting": "[9]", "result": "inactive"}, {"measurement": "Potency", "setting": "[6]", "result": "inactive"}, {"measurement": "Potency", "setting": "[7]", "result": "inactive"}]}, {"smiles": "CN(C)CCN1CCN(c2cccc(Cl)c2)C1=O", "values": [{"measurement": "Potency", "setting": "[8]", "result": "inactive"}, {"measurement": "Potency", "setting": "[1]", "result": "inactive"}, {"measurement": "Potency", "setting": "[2]", "result": "inactive"}, {"measurement": "Potency", "setting": "[3]", "result": "inactive"}, {"measurement": "Potency", "setting": "[9]", "result": "inactive"}, {"measurement": "Potency", "setting": "[5]", "result": "inactive"}, {"measurement": "Potency", "setting": "[6]", "result": "inactive"}, {"measurement": "Potency", "setting": "[7]", "result": "inactive"}]}, {"smiles": "OCCN1CCN(CCCN2c3ccccc3Sc3ccc(C(F)(F)F)cc32)CC1", "values": [{"measurement": "Potency", "setting": "[8]", "result": "23.9 µM (active)"}, {"measurement": "Potency", "setting": "[1]", "result": "inactive"}, {"measurement": "Potency", "setting": "[2]", "result": "inactive"}, {"measurement": "Potency", "setting": "[3]", "result": "inactive"}, {"measurement": "Potency", "setting": "[9]", "result": "inactive"}, {"measurement": "Potency", "setting": "[7]", "result": "23.9 µM (active)"}]}, {"smiles": "CCN1C(=O)c2ccccc2C1Nc1ccc(OCCN2CCCCC2)cc1", "note": "(stereo unspecified)", "values": [{"measurement": "Potency", "setting": "[8]", "result": "inactive"}, {"measurement": "Potency", "setting": "[1]", "result": "inactive"}, {"measurement": "Potency", "setting": "[2]", "result": "inactive"}, {"measurement": "Potency", "setting": "[3]", "result": "inactive"}, {"measurement": "Potency", "setting": "[5]", "result": "inactive"}, {"measurement": "Potency", "setting": "[6]", "result": "inactive"}, {"measurement": "Potency", "setting": "[7]", "result": "inactive"}]}, {"smiles": "OCC(F)(F)F", "values": [{"measurement": "Potency", "setting": "[1]", "result": "inactive"}, {"measurement": "Potency", "setting": "[2]", "result": "inactive"}, {"measurement": "Potency", "setting": "[4]", "result": "inactive"}, {"measurement": "Potency", "setting": "[9]", "result": "inactive"}, {"measurement": "Potency", "setting": "[6]", "result": "inactive"}, {"measurement": "Potency", "setting": "[7]", "result": "inactive"}]}, {"smiles": "S=c1nccc[nH]1", "values": [{"measurement": "Potency", "setting": "[8]", "result": "inactive"}, {"measurement": "Potency", "setting": "[1]", "result": "inactive"}, {"measurement": "Potency", "setting": "[2]", "result": "inactive"}, {"measurement": "Potency", "setting": "[3]", "result": "inactive"}, {"measurement": "Potency", "setting": "[5]", "result": "49.1 µM (active)"}, {"measurement": "Potency", "setting": "[6]", "result": "inactive"}, {"measurement": "Potency", "setting": "[7]", "result": "inactive"}]}, {"smiles": "CCN(CC)c1ccc2c(-c3ccc(S(=O)(=O)O)cc3S(=O)(=O)[O-])c3ccc(=[N+](CC)CC)cc-3oc2c1", "values": [{"measurement": "Potency", "setting": "[1]", "result": "inactive"}, {"measurement": "Potency", "setting": "[2]", "result": "inactive"}, {"measurement": "Potency", "setting": "[5]", "result": "inactive"}, {"measurement": "Potency", "setting": "[6]", "result": "inactive"}, {"measurement": "Potency", "setting": "[7]", "result": "inactive"}]}]}
